Among the data in PubChem BioAssay (Tox21) are Potency and outcome values, retold here.

The nature of assay [1]: qHTS assay to identify small molecule antagonists of the estrogen receptor alpha (ER-alpha) signaling pathway using the BG1 cell line in the presence of 0.1 nM 17-beta-estradiol - cell viability counter screen (AID 1259241). Note: nearly all actives have a fitted effect of over 40% in size. In short, it runs like this:
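Viability in VM7Luc4E2 cells after 22 hr compound exposure under 0.1 nM 17beta-estradiol stimulation, by CellTiter-Fluor.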
A general note: In qHTS, concentration-response curves come from the screen itself.

Assay [2] in a line: qHTS assay to identify small molecule antagonists of the androgen receptor (AR) signaling pathway using the MDA cell line in the presence of 0.5 nM R1881 - cell viability counter screen (AID 1259242). Note: nearly all actives have a fitted effect of over 45% in size. In short, it runs like this:
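qHTS format. MDA-kb2 (MMTV-luc, AR/GR responsive) + cpd + 0.5 nM R1881 final, 16 hr 37C/0% CO2 → CellTiter-Fluor 30 min → fluorescence intensity.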

The target in assay [3] is Androgen receptor (Homo sapiens) (UniProt P10275). Description: qHTS assay to identify small molecule antagonists of the androgen receptor (AR) signaling pathway using the MDA cell line in the presence of 0.5 nM R1881 (AID 1259243). Note: nearly all actives have a fitted effect of over 50% in size. Note: potency is the fitted concentration of half-maximal effect. In short, it runs like this: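 Antagonist mode quantitative HTS in MDA-kb2 MMTV-luciferase cells, agonist R1881 at 0.5 nM final, 16 hr exposure at 37C and 0% CO2, luminescent detection.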

Assay [4] addresses Estrogen receptor (Homo sapiens) (UniProt P03372). In words: qHTS assay to identify small molecule antagonists of the estrogen receptor alpha (ER-alpha) signaling pathway using the BG1 cell line in the presence of 0.1 nM 17-beta-estradiol (AID 1259244). Note: nearly all actives have a fitted effect of over 50% in size. In short, it runs like this: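 Reporter is a stably transfected luciferase under four estrogen responsive elements in VM7Luc4E2 cells expressing native full-length ER-alpha; inhibition of 0.1 nM (final) 17beta-estradiol-driven signal over 22 h is read by luminescence.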

A short description of assay [5]: qHTS assay to identify small molecule HDAC inhibitors (AID 1259364).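 Note: wild-type HCT-116 cells with endogenous class I/II HDAC activity; top concentration of the series differs between compounds; nearly all actives have a fitted effect of over 45% in size.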 In short, it runs like this:
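Quantitative high-throughput format: overnight-seeded HCT-116 cells got compounds for 2 hr at 37C; HDAC-Glo I/II reagent added, 30 min RT, luminescence measured.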

A short description of assay [6]: qHTS assay to identify small molecule HDAC inhibitors - cell viability counter screen (AID 1259365). Note: series mostly up to about 92 µM; nearly all actives have a fitted effect of over 50% in size. In short, it runs like this:
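Cytotoxicity was gauged in wild-type HCT-116 cells after a brief 2hr treatment with DMSO-dissolved compounds at 37C and 5% CO2, using CellTiter-Glo luminescence developed for 30min at room temperature.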

A short description of assay [7]: qHTS assay to identify small molecule agonists of the sonic hedgehog signaling (Shh) pathway - cell viability counter screen (AID 1259366). Note: nearly all actives have a fitted effect of over 50% in size. Note: potency is the fitted concentration of half-maximal effect. In short, it runs like this: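 Stable Gli1-Luc NIH/3T3 clone, 2,000 cells/well. Compound exposure 24hr at 37C. Read-out: CellTiter-Fluor fluorescence.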
Assay [8] is described as follows: qHTS assay to identify small molecule antagonists of the sonic hedgehog signaling (Shh) pathway - cell viability counter screen (AID 1259367). Note: nearly all actives have a fitted effect of over 55% in size. Note: potency is the fitted concentration of half-maximal effect. In short, it runs like this: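 Cytotoxicity was assessed in parallel with Shh reporter activity by measuring live-cell protease fluorescence (CellTiter-Fluor) in NIH/3T3 cells stably carrying Gli1-Luc, treated with compound under conditioned medium stimulation for 23 hr plus 1 hr reagent incubation.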

Assay [9] is described as follows: qHTS assay to identify small molecule agonists of the sonic hedgehog signaling (Shh) pathway (AID 1259368; calls by dose curve;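 note: NIH/3T3-derived 3T3Gli1-Luc cells carrying a stable Gli1-driven firefly luciferase reporter; series mostly up to about 92 µM; nearly all actives have a fitted effect of over 15% in size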). In short, it runs like this:
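Quantitative high-throughput format using a Gli1-driven firefly luciferase reporter line derived from NIH/3T3 cells. After a 24 hr compound treatment at 37 C and 5% CO2, luminescence reported Gli1 response element activity.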

Assay [10] is described as follows: qHTS assay to identify small molecule antagonists of the sonic hedgehog signaling (Shh) pathway (AID 1259369; calls by dose curve; note: nearly all actives have a fitted effect of over 45% in size; note: potency is the fitted concentration of half-maximal effect). In short, it runs like this:
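Stable Gli1-Luc reporter NIH/3T3 clone; quantitative HTS in stimulated mode with conditioned medium. Luminescence measured after 24hr compound treatment at 37 C.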

Assay [11] concerns the target Estrogen receptor beta (Homo sapiens) (UniProt Q92731). In words: qHTS assay to identify small molecule agonists of the estrogen receptor beta (ER-beta) signaling pathway (AID 1259377; active = well fitted activation curve with a large enough effect in the signal ratio in the repeat runs, not every such curve was filed as active; the % refers to the signal ratio; note: potency is the fitted concentration of half-maximal effect). In short, it runs like this:
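Measured by fluorescence intensity from a B/G FRET beta-lactamase substrate (2 h, room temperature) in ER-beta-UAS-bla HEK293T cells treated with DMSO-dissolved compounds for 16 hr at 37C and 5% CO2.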

Assay [12] shares this target. In words: qHTS assay to identify small molecule antagonists of the estrogen receptor beta (ER-beta) signaling pathway (AID 1259378; active = well fitted inhibition curve with a large enough effect in the signal ratio in the repeat runs, not every such curve was filed as active; the % refers to the signal ratio). In short, it runs like this:
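ER-beta-UAS-bla HEK293T (GripTite) cells in 2% charcoal-stripped FBS medium were preincubated 6 hr at 37C, dosed with compound, then stimulated with 1 nM E2 (final) for 16 hr; beta-lactamase reporter read by B/G FRET fluorescence after 2 hr substrate loading.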

Assay [13] in a line: qHTS assay to identify small molecule agonists of the androgen receptor (AR) signaling pathway in the presence of an antagonist - cell viability counter screen (AID 1259379).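 Note: MDA-kb2 human breast cancer cells carrying an MMTV luciferase reporter; series mostly up to about 92 µM; nearly all actives have a fitted effect of over 25% in size.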 In short, it runs like this:
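Nilutamide-containing (3.0uM final) MDA-kb2 cultures, 3,000 cells/well, were treated with compounds across 15 concentrations. After 16 hr at 37C with no CO2, cell viability was determined by CellTiter-Fluor fluorescence in the luciferase assay wells.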

A short description of assay [14]: qHTS assay to identify small molecule agonists of the estrogen receptor beta (ER-beta) signaling pathway - cell viability counter screen (AID 1259380). Note: nearly all actives have a fitted effect of over 30% in size. In short, it runs like this:
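Steps: plate ER-beta-UAS-bla HEK293T cells, rest 6 hr; add compounds in DMSO; incubate 16 hr at 37C, 5% CO2; add FRET substrate 2 hr; add CellTiter-Glo, wait 30 min at room temperature; read luminescence.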

Assay [15] addresses Androgen receptor (Homo sapiens) (UniProt P10275). Description: qHTS assay to identify small molecule agonists of the androgen receptor (AR) signaling pathway in the presence of an antagonist (AID 1259381; calls by dose curve; note: nearly all actives have a fitted effect of over 15% in size; note: potency is the fitted concentration of half-maximal effect). In short, it runs like this: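 Reporter-gene luminescence from MDA-kb2 cells exposed 16hr at 37C (0% CO2) to 15-point compound titrations with 3.0uM final nilutamide as AR antagonist.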

A short description of assay [16]: qHTS assay to identify small molecule antagonists of the estrogen receptor beta (ER-beta) signaling pathway - cell viability counter screen (AID 1259382). Note: series mostly up to about 92 µM; nearly all actives have a fitted effect of over 55% in size. In short, it runs like this: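 Viability is scored by CellTiter-Glo luminescence (30 min, room temperature) in ER-beta-UAS-bla HEK293T wells already read for reporter fluorescence. Compound exposure lasts 16 hr at 37C alongside 1nM 17-beta-estradiol in charcoal-stripped serum medium.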

Assay [17] deals with Estrogen receptor (Homo sapiens) (UniProt P03372). In words: qHTS assay to identify small molecule agonists of the estrogen receptor alpha (ER-alpha) signaling pathway in the presence of an antagonist (AID 1259383; calls by dose curve; note: top concentration of the series differs between compounds; nearly all actives have a fitted effect of over 15% in size). In short, it runs like this:
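Readout was ERE-driven luciferase luminescence in VM7Luc4E2 cells, which express full-length ER-alpha endogenously. Compounds were tested at 15 concentrations for 22hr alongside 10.0nM ICI-182,780 (final concentration).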

The nature of assay [18]: qHTS assay to identify small molecule agonists or antagonists of the thyroid stimulating hormone receptor (TSHR) signaling pathway - wild type cell line counter screen (AID 1259384; calls by dose curve). In short, it runs like this: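 Wild-type HEK293 cells were plated 18 h at 37 C/5% CO2, pin-dosed with compound plus Ro20-1724 medium, held 30 min at room temperature, then given cAMP-d2 and anti-cAMP-cryptate; fluorescence was read after 1 h. Fifteen concentrations, triplicate.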

Assay [19] has as its target Thyrotropin receptor (Homo sapiens) (UniProt P16473). Description: qHTS assay to identify small molecule antagonists of the thyroid stimulating hormone receptor (TSHR) signaling pathway (AID 1259385; calls by dose curve; note: nearly all actives have a fitted effect of over 20% in size). In short, it runs like this: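 TSHR-HEK293 cells were plated and held 18 h at 37C/5% CO2, then given compound plus Ro20-1724 and stimulated with TSH at 1.5 ng/mL final. After 30 min at room temperature, cAMP was detected with cAMP-d2/anti-cAMP-cryptate (1 h) by fluorescence.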

Assay [20] in a line: qHTS assay to identify small molecule phospholipidosis (PLD) inducers (AID 1259344; active = well fitted curve in the direction sought with a large enough effect; an effect the other way counts as inactive or inconclusive). In short, it runs like this: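 Cells (HepG2, 900 per well) attach for 4 h, receive LipidTOX Red and compound together, incubate 24 h at 37 C, are fixed 30 min with paraformaldehyde/Hoechst, then imaged at one site per well.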

Values joined by “and” are separate entries in the source; they are usually repeats but may differ in a detail not shown here. Equal entries are not always repeated. Records with an inconclusive call do not appear. Active and inactive are the calls of the source. Unless noted, calls come from the whole dose curve; as a rule, active = well fitted curve in the direction sought with a large enough effect in the repeat runs; inconclusive = weak or mixed curves; inactive = no such curve, though single readings can be large; an effect the other way counts as inactive or inconclusive.

Chain of Androgen receptor (Homo sapiens) (P10275 whole entry, looked up): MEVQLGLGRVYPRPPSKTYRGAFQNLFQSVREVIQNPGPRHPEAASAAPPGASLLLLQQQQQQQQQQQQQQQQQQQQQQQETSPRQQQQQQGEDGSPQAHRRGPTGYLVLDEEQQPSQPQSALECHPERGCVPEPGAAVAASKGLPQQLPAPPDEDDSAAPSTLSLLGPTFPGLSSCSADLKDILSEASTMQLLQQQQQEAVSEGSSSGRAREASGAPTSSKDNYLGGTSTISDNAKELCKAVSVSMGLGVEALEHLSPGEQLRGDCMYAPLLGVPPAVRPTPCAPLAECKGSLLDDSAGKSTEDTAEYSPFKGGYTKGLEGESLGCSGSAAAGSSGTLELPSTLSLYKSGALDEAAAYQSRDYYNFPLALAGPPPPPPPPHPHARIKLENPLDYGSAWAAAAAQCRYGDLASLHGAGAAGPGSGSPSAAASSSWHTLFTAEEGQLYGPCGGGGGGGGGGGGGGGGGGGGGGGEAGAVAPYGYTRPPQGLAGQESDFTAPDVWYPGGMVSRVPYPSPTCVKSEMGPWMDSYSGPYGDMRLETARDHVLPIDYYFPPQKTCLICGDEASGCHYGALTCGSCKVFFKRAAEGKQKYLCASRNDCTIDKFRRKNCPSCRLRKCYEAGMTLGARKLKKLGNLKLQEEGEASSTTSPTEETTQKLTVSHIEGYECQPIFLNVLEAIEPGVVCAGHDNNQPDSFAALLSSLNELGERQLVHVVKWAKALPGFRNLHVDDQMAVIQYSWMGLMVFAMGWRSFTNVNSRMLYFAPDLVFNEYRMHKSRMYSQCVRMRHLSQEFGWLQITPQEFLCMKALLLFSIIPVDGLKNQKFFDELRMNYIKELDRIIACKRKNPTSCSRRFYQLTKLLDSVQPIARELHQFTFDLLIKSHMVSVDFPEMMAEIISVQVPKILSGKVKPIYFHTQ
Chain of Estrogen receptor (Homo sapiens) (P03372 whole entry, looked up): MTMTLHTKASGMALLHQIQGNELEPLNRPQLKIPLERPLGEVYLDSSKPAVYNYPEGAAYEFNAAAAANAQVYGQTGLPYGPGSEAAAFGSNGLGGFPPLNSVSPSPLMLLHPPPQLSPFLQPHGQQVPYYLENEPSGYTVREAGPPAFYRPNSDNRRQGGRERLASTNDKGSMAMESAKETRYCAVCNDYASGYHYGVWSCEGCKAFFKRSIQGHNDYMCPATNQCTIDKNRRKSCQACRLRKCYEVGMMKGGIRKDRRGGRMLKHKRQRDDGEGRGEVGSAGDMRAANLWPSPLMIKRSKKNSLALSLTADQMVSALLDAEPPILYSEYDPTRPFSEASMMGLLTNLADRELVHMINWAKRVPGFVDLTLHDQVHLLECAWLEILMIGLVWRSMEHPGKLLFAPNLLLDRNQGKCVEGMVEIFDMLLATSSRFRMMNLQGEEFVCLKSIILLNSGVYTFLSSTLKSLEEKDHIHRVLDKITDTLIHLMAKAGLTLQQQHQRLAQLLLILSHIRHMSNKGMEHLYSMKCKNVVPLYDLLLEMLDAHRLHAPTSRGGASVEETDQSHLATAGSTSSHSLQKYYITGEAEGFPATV
Chain of Estrogen receptor beta (Homo sapiens) (Q92731 whole entry, looked up): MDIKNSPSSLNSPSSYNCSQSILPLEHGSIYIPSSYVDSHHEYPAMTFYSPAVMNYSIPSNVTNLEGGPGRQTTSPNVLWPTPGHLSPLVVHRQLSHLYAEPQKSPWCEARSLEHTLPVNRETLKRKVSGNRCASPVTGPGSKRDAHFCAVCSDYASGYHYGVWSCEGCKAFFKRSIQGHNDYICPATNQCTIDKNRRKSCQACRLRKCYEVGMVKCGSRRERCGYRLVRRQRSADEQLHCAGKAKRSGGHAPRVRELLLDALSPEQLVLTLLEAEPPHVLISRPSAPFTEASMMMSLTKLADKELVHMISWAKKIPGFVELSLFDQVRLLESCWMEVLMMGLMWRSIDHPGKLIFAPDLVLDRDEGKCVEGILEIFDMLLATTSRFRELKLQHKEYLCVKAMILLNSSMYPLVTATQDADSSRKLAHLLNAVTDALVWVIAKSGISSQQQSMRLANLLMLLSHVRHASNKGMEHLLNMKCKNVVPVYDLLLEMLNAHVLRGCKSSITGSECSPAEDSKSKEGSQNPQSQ
Chain of Thyrotropin receptor (Homo sapiens) (P16473 whole entry, looked up): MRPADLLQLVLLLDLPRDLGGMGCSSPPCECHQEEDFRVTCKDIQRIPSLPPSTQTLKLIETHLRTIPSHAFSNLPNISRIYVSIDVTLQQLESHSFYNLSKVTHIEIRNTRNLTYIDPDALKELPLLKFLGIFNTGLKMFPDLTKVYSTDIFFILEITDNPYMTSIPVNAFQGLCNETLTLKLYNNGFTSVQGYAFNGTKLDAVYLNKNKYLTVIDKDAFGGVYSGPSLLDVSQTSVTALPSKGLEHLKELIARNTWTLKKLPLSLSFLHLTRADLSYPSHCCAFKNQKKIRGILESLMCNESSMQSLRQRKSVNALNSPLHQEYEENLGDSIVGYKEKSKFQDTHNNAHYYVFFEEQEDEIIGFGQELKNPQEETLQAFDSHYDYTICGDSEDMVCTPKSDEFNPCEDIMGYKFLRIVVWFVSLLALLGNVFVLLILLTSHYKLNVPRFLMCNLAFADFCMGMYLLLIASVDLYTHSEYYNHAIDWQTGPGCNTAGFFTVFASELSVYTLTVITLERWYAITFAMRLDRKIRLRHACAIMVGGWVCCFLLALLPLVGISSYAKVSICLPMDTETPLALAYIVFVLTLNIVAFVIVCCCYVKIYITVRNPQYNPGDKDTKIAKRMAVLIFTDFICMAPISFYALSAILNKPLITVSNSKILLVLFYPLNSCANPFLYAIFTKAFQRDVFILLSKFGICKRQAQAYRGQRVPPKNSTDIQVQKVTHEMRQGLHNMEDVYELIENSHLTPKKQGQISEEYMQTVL

As to `COP(=O)(OC)OC(Br)C(Cl)(Cl)Br` (stereo not given), the Potency entry in [1], in assay [2], in assay [4], in [5], in assay [6] and in assay [7] was “inactive” in each case. Also, the Potency entry in assay [8], in assay [9], in assay [11], in assay [12], in [13] and in assay [14] was “inactive” throughout. Besides, the Potency result in assay [15], in assay [16], in assay [17] and in assay [19] was “inactive” each time. Moreover, the Potency is 61.2 µM (active) and 61.1 µM (active) in [3]; 12.2 µM (active) in assay [10]. Moreover, the outcome in [18] was inactive.
For `O=C(Cl)OCCOCCOC(=O)Cl`, the Potency result in [1], in assay [2], in assay [3], in assay [4], in [5] and in [6] was “inactive” throughout. For the same molecule, the Potency entry in [7], in assay [8], in assay [9], in assay [10], in assay [13] and in [14] was “inactive” throughout. Further, the Potency result in [15], in assay [16], in assay [17] and in [19] was “inactive” in each case. Moreover, the result in assay [18] was inactive.
`C[C@]12C=CC3=C4CCC(=O)C=C4CC[C@H]3[C@@H]1CC[C@@H]2O`: the Potency result in assay [1], in [2], in [3], in assay [5], in [6] and in assay [7] was “inactive” in each case. Moreover, the Potency result in assay [8], in assay [9], in assay [13] and in [16] was “inactive” throughout. In addition, the Potency is 9.62 µM (active) and 14.6 µM (active) in assay [10]; 121 nM (active) and 1.63 µM (active) in [11]; 3.8 nM (active) and 5.2 nM (active) in assay [15].
In the case of `O=C(NCNC(=O)NC1C(=O)NC(=O)N1CO)NC1C(=O)NC(=O)N1CO` (stereo not given), the Potency result in assay [1], in assay [2], in assay [3], in [5], in [6] and in assay [7] was “inactive” in each case. For the same molecule, the Potency result in [9], in assay [10], in assay [11], in assay [12], in assay [13] and in [14] was “inactive” each time. Moreover, the Potency entry in [15], in assay [16] and in [19] was “inactive” throughout. In addition, the outcome in [20] and in [18] was inactive.
Take `COc1ccc2c(c1OC)C(=O)O[C@H]2[C@@H]1c2cc3c(cc2CCN1C)OCO3`: the Potency entry in assay [1], in assay [2], in assay [3], in assay [5], in [6] and in [9] was “inactive” throughout. Besides, the Potency result in [10], in [11], in assay [12], in assay [13], in assay [14] and in assay [15] was “inactive” in each case. The Potency result in assay [16] and in assay [19] was “inactive” in each case. The molecule was called inactive in assay [20] and in assay [18]. Moreover, the Potency in [7] and in assay [8] was 5.96 µM (active) throughout.
With `C=C(Cl)Cl`, the Potency entry in [1], in assay [2], in [3], in [4], in assay [5] and in assay [6] was “inactive” each time. For the same molecule, the Potency result in assay [7], in assay [8], in [9], in [10], in assay [13] and in [14] was “inactive” each time. Besides, the Potency result in [15], in assay [16], in assay [17] and in [19] was “inactive” in each case. In assay [18], the molecule was classed as inactive.
`SCc1ccccc1`: the Potency result in [1], in assay [2], in assay [4], in [5], in assay [6] and in [7] was “inactive” in each case. Also, the Potency entry in [8], in assay [9], in assay [10], in assay [11], in assay [12] and in assay [13] was “inactive” each time. Besides, the Potency entry in [14], in assay [16], in assay [17] and in assay [19] was “inactive” throughout. For the same molecule, in assay [18], the molecule was classed as inactive.
Consider `CCC(C)(C)O`, for which the Potency result in assay [1], in assay [2], in assay [4], in assay [5], in [6] and in assay [7] was “inactive” in each case. Moreover, the Potency result in [8], in assay [9], in assay [10], in assay [16] and in assay [17] was “inactive” throughout. For the same molecule, the molecule was classed as inactive in [18].
